About 1,500 (0.58%) of roughly 260,000 compounds were called active. Another 5% or so got no clear call; they are omitted.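 Rule for the calls: active = inhibition above a set limit at one or more doses, reproduced on every date tested; inconclusive = results disagree between test dates, or hit never tested in dose response; inactive = the rest.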 The list is a sample of the results. Entries with a potency or affinity are not part of this list.
biological target: Virion infectivity factor (Human immunodeficiency virus type 1 group M subtype B (isolate BH10)) + Virion infectivity factor (Human immunodeficiency virus type 1 group M subtype B (isolate BRU/LAI)) + Virion infectivity factor (Human immunodeficiency virus type 1 group M subtype B (isolate PCV12)) + Virion infectivity factor (Human immunodeficiency virus type 1 group M subtype B (isolate HXB2)) + DNA dC->dU-editing enzyme APOBEC-3G (Homo sapiens) (UniProt P69720+P69721+P69722+P69723+Q9HC16); assay: inhibitors of Vif binding to APOBEC3G peptide, primary screen, biochemical, TR-FRET, GST-Vif 1-94, biotin-A3G peptide, dose response retest (AID 1117319); conditions: hits give high values;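 note: Vif residues 1-94 fused to GST binding biotinylated APOBEC3G peptide 110-148; 0% = full assay without inhibitor and 100% = GST in place of GST-Vif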

inhibition, inactive:
CCOc1ccc(C(=O)Nc2ccc(N3CCCC3)cc2)cc1 -1.32%
CCOc1c(Cl)cc(CNc2ccc(N3CCCC3)cc2)cc1OC -0.34%
Cc1ccc2cc(CN(CCN(C)C)C(=S)Nc3ccccc3)c(=O)[nH]c2c1C 17%
CCOc1ccc(C2CC(=O)NC(SC)=C2C#N)cc1 (configuration not stated) -1.81%
CS/C(=N\S(=O)(=O)c1cccs1)Nc1ccc(Cl)cc1 3.6%
COc1ccc(OC)c(C2C(C(=O)Nc3ccccc3OC)=C(C)Nc3nc(CCCO)nn32)c1 (configuration not stated) 18.4%
COc1ccc(C2C(C(=O)Nc3ccc(F)cc3)=C(C)Nc3nc(CCCO)nn32)cc1 (configuration not stated) -0.37%
Nc1ccc(C(=O)N(CCO)CCO)cc1 2.26%
OCCN(CCO)c1ccc2ccccc2c1 9.83%
CN(CC(=O)Nc1ccc(F)cc1)C(=O)C1CCCC1 -2.12%
O=c1c2c3c(sc2n(CCN2CCCCC2)c(=O)n1Cc1ccco1)CCCCC3 30.5%
O=C(Cn1c(=O)n(Cc2ccco2)c(=O)c2c3c(sc21)CCCC3)Nc1ccccc1 -1.14%
FC(F)(F)c1cnc(Oc2ccc(-c3nnco3)cc2)c(Cl)c1 -4.28%
Oc1ccc(Br)cc1/C=N/n1c(COc2ccccc2)n[nH]c1=S 23.7%
Cc1ccc(S(=O)(=O)Cc2ccc(C(=O)NCc3cccs3)o2)cc1 2.29%
CSc1ccccc1NC(=O)c1cccnc1 -0.88%
CCN=c1scc(C)n1/N=C/c1ccsc1 24.1%
CCN=c1scc(C)n1/N=C/c1cc(Br)c(O)c(OC)c1 10.6%
CN=c1scc(C)n1/N=C/c1cc(Br)c(O)c(Br)c1 27.7%
C=C(C)CN=c1scc(C)n1/N=C/c1ccco1 7.84%
CN=c1scc(C)n1/N=C/c1ccc(O)cc1 3.18%
CN=c1scc(C)n1/N=C/c1ccc(O)cc1O 6.79%
O=C(Oc1coc(CSc2ncccn2)cc1=O)c1cccc([N+](=O)[O-])c1 -1.78%
O=C(Cc1ccccc1[N+](=O)[O-])NCC(=O)c1ccc2c(c1)OCO2 -9.24%
CC(CCc1ccccc1)N(C)CC(O)c1cccc([N+](=O)[O-])c1 (configuration not stated) -11.1%
Nc1ccn([C@@H]2O[C@H](CNCc3cccc(OC4CCCC4)c3)[C@@H](O)[C@H]2O)c(=O)n1 3.81%
COc1ccc([C@@H]2C[C@@H](c3ccccc3)Oc3cc(OC)cc(OC)c32)cc1 -2.19%

From PubChem BioAssay AID1117319 (Southern Research Institute, 2015)
